High-throughput results deposited in PubChem BioAssay by National Center for Advancing Translational Sciences (NCATS).
Only some compounds are listed: those with a hit (about 19% of all), similar ones and a draw of the others.
HT1080 IDH1KD tx = toxicity to HT-1080 IDH1 knockdown cells (counter line) | AID 686971 | 2% of 360,000 active | HT-1080 IDH1 knockdown viability, ATP luminescence, 48 h | Potency, µM (doses to about 46.1 µM), actives largely listed as cytotoxic
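IDH1KD HT-1080 cells, 750/well, RPMI + 5% FBS; compound pinned after 2 h settling; 48 h, 37 °C; CellTiter-Glo luminescence; % activity normalised to DMSO and no-cell wells; curves fitted, classed by r2 and efficacy.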
IL1B secr inh = inhibitors of inflammasome signaling (IL-1 beta secretion); THP-1 LPS/ATP IL-1B secretion, AlphaLISA, 16 h; hits give low values; 4.7% of 360,000 active; activity change, % at 57.5 µM; in the data active = activity change below about -50%; inconclusive = mostly about -30% to -49%
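Secreted IL-1B measured by AlphaLISA bead assay after 16 h compound exposure of THP-1 cells; compounds (final up to 57.5 uM) added 1 h before LPS (250 ng/mL) and ATP (1.25 mM) stimulation; lower signal means less secretion.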
DT40 TDP1 CPT = growth inhibition of DT40 Tdp1-/-;hTDP1 cells with camptothecin (screen for TDP1 inhibitors); chicken DT40 Tdp1-/-;hTDP1 cells + 20 nM CPT, ATP luminescence, 48 h; Potency, µM (highest dose often 46.2 µM), usual class: inhibitors; 12% of 420,000 active; AID 686979; also: nearly all actives have a fitted effect of over 55% in size
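Chicken DT40 Tdp1-/- cells complemented with human TDP1, 400 cells/well, exposed to compounds plus 20 nM camptothecin for at least 48 h at 37 C; viability read as ATP content by CellTiter-Glo luminescence.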
TDP1 cell noCPT = qHTS for Inhibitors of human tyrosyl-DNA phosphodiesterase 1 (TDP1): qHTS in cells in absence of CPT. AID 686978, 2013. 15% of 420,000 active. Potency, µM (series often up to 46.2 µM), most hits filed as inhibitors. DT40 Tdp1-/- hTDP1 cells, no CPT, ATP luminescence, 48 h; also: nearly all actives have a fitted effect of over 55% in size
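Growth of hTDP1-complemented DT40 Tdp1-knockout cells is measured by ATP luminescence after at least 48 hr compound exposure at 37 °C, with DMSO substituting for the 20 nM CPT used in the parallel screen.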
HT1080NT lethal = kills 2HG-producing HT-1080-NT fibrosarcoma cells; HT-1080-NT fibrosarcoma viability, CellTiter-Glo ATP luminescence, 48 h; 1.6% of 360,000 active; Potency, µM (series often up to 46.1 µM), most hits filed as cytotoxic;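 also: NT is the 2HG producing partner of a matched IDH1 knockdown line; nearly all actives have a fitted effect of over 55% in size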
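Viability by CellTiter-Glo luminescence after 48 h compound exposure at 37C of HT-1080-NT cells (750/well, RPMI, 5% FBS). % activity scaled between DMSO wells and medium-only wells, then curve-fitted and categorized by curve class.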
Large screens that a line does not name were inactive. Unless noted, calls follow the shape of the dose curve; as a rule, active = well fitted curve in the direction sought with a large enough effect; inconclusive = small, poorly fitted or top-dose-only effect, or another doubt; inactive = no such curve, though single readings can be large; an effect the other way counts as inactive or inconclusive.

O=C(Cc1cccc(NC(=O)C2CCCN(C(=O)C3CCC3)C2)c1)Nc1ccc(C(=O)N2CCOCC2)cc1 (configuration not stated)	none
COc1cc(C(=O)Nc2sc3c(c2C(=O)O)CCC(C)C3)cc(OC)c1OC (configuration not stated)	none
CC(=O)NCCNC(=O)c1ccc(-n2c(C)ccc2C)cc1	IL1B secr inh -76
O=C(O)CCC(=O)NC(c1ccccc1)c1ccccc1	none
O=C(NN=Cc1cccc2ccccc12)C(=O)NN=Cc1cccc2ccccc12	DT40 TDP1 CPT inconclusive, TDP1 cell noCPT 14.6µM
CCOc1ccc(CNCCc2ccc(S(N)(=O)=O)cc2)cc1	DT40 TDP1 CPT inconclusive, TDP1 cell noCPT inconclusive
OC1(c2ccc(Cl)c(C(F)(F)F)c2)CCN(CCCC(c2ccc(F)cc2)c2ccc(F)cc2)CC1	DT40 TDP1 CPT 2.7µM, TDP1 cell noCPT 3µM (no result: HT1080 IDH1KD tx, IL1B secr inh, HT1080NT lethal)
COc1cccc(/C=C(/C(=O)OCC(N)=O)c2ccccc2)c1	none
Cc1ccc(NC(=O)Nc2ccnc(-c3cccnc3)n2)cc1	DT40 TDP1 CPT 8.2µM, TDP1 cell noCPT 8.2µM
CCCCN(CCCNC(=O)c1ccc2nc(N3CCOCC3)sc2c1)Cc1ccccc1	DT40 TDP1 CPT inconclusive, TDP1 cell noCPT 16.4µM
CCCc1c(C(=O)N/N=C(\C)CCc2ccccc2)nnn1-c1nonc1N	none
Cc1ccc(NC(=O)c2ccc3nc(Cc4ccccc4)oc3c2)cc1F	DT40 TDP1 CPT inconclusive (no result: HT1080 IDH1KD tx, IL1B secr inh, HT1080NT lethal)
O=C(NCc1ccccc1)c1cc(C2CCCN(C(=O)c3ccc4c(c3)CCO4)C2)on1 (configuration not stated)	DT40 TDP1 CPT inconclusive, TDP1 cell noCPT inconclusive
O=C(O)c1ccccc1C(=O)NNC(=O)C(c1ccccc1)c1ccccc1	none
C=CCNc1nc(Nc2ccc(OC)cc2OC)nc(OCC)n1	DT40 TDP1 CPT 16µM, TDP1 cell noCPT inconclusive
O=C(CONS(=O)(=O)c1ccc(Cl)cc1)NCCNc1ncc(C(F)(F)F)cc1Cl	HT1080 IDH1KD tx inconclusive, IL1B secr inh -55, TDP1 cell noCPT inconclusive, HT1080NT lethal inconclusive
CCOC(=O)c1c(C)n(CCO)c2ccc(O)cc12	none
Cc1nnc(SCC(=O)N(Cc2ccccc2)C(C)(C)C)[nH]c1=O	none
CC(C)(C)[C@H]1C=C(C(=O)NC2CC2)O[C@@H](OCc2ccc(CO)cc2)C1	DT40 TDP1 CPT inconclusive, TDP1 cell noCPT inconclusive
COc1cc2c(cc1OC)/C(=C/c1ccc(Br)cc1)C(=O)OC2	HT1080 IDH1KD tx inconclusive, DT40 TDP1 CPT inconclusive, TDP1 cell noCPT 18.4µM, HT1080NT lethal inconclusive
Cc1c(C(=O)N2CCCCC2)c(S(=O)(=O)NCc2ccccc2Cl)c(C)n1C	DT40 TDP1 CPT 23.1µM, TDP1 cell noCPT inconclusive
Cc1ccc(C)c(Nc2cc(C)nc3ccccc23)c1	HT1080 IDH1KD tx inconclusive, IL1B secr inh -70, DT40 TDP1 CPT 15µM, TDP1 cell noCPT 16µM
Cc1ccc(C(=O)N2CCCC(N3CCN(c4cccc(C(F)(F)F)c4)CC3)C2)s1 (configuration not stated)	DT40 TDP1 CPT 1.3µM, TDP1 cell noCPT 6.5µM, HT1080NT lethal inconclusive
CC[N+]1(C)CCC(O)(/C=C/c2ccccc2)C(C(=O)/C=C/c2ccccc2)C1 (configuration not stated)	HT1080 IDH1KD tx 7.31µM, IL1B secr inh -102.3, DT40 TDP1 CPT 0.0326µM, TDP1 cell noCPT 0.13µM
CCOc1ccc(S(=O)(=O)N2CCOCC2)cc1NC(=O)CSCc1c(C)noc1C	none
CCc1nc2c(OCc3ccc(F)c(F)c3)cccn2c1N(C)C(=O)c1ccc(OC)cc1	DT40 TDP1 CPT 16.4µM, TDP1 cell noCPT 23.1µM
CCN1C(=O)C(O)(CC(=O)c2cccc(-n3cccc3)c2)c2ccccc21 (configuration not stated)	IL1B secr inh inconclusive, DT40 TDP1 CPT inconclusive, TDP1 cell noCPT 16.4µM
CCNC(=O)C1(C)CCCN1C(=O)c1cc(C)on1 (configuration not stated)	none
Cc1ccc(SCC(=O)Nc2nnc(-c3ccco3)o2)cc1	TDP1 cell noCPT 29µM
CNC(=O)c1nc(C)c(C2(C)CC(c3ccccc3)=NO2)s1 (configuration not stated)	none
COC(=O)c1sc(N)c(C(=O)OC)c1Cn1ncc(Cl)c(Cl)c1=O	HT1080 IDH1KD tx inconclusive, IL1B secr inh -89.3, DT40 TDP1 CPT 23.1µM, TDP1 cell noCPT 14.6µM
CC1(C)Oc2ccc3ccc(=O)oc3c2[C@@H](O)[C@@H]1O	TDP1 cell noCPT inconclusive
COc1cc(NC(=O)c2c3c(nc4ccccc24)CCC3)cc(OC)c1	HT1080NT lethal inconclusive
CCCCOC(=O)n1c(=O)oc2cc(S(=O)(=O)N3CCCCC3)ccc21	DT40 TDP1 CPT inconclusive, TDP1 cell noCPT inconclusive
O=C(O)CC(NCc1ccco1)C(=O)Nc1cccc(O)c1 (configuration not stated)	none
COc1ccc(C(=O)C2CCCN(C(=O)C3=CCCC3)C2)cc1OC (configuration not stated)	none
CN(Cc1ccccc1)C(=O)c1ncn(Cc2ccccc2)c1C(=O)N(C)Cc1ccccc1	DT40 TDP1 CPT inconclusive, TDP1 cell noCPT 18µM
CCC1CCCCN1C(=O)CCc1nnc(Cc2cc(OC)ccc2OC)o1 (configuration not stated)	none
Cn1c(=O)c2cc(NC(=O)CC(C)(C)C)ccc2n1-c1ccccc1F	DT40 TDP1 CPT inconclusive, TDP1 cell noCPT 23µM, HT1080NT lethal inconclusive
CCOc1ccc(CNC(=S)Nc2ccccc2)cc1Cl	IL1B secr inh -79, DT40 TDP1 CPT inconclusive, TDP1 cell noCPT inconclusive
O=C(Cn1nc2c(cc1=O)CCCC2)Nc1ccc(F)cc1F	none (no result: HT1080 IDH1KD tx, IL1B secr inh, HT1080NT lethal)
CC(C)(C)c1ccc(Oc2ccc(NC(=O)C3CC=CCC3C(=O)O)cc2)cc1 (configuration not stated)	HT1080 IDH1KD tx inconclusive, HT1080NT lethal inconclusive
Cc1ccc(OCc2n[nH]c(=S)n2-c2ccc(Br)cc2)cc1	none
Cc1ccc(C)c(N2CCN(S(=O)(=O)c3ccc(-c4cnc(C5CC5)o4)cc3)CC2)c1	DT40 TDP1 CPT 15µM, TDP1 cell noCPT 9.2µM (no result: HT1080 IDH1KD tx, IL1B secr inh, HT1080NT lethal)
CC(=O)c1ccc(NS(=O)(=O)c2ccc(N/C=C/C(=O)c3ccc(F)cc3)cc2)cc1	DT40 TDP1 CPT inconclusive, TDP1 cell noCPT inconclusive
CC1CCCN(C(=O)c2ccc3c(=O)n(Cc4ccc5c(c4)OCO5)c(=S)[nH]c3c2)C1 (configuration not stated)	IL1B secr inh inconclusive, DT40 TDP1 CPT 16µM, TDP1 cell noCPT 23µM, HT1080NT lethal inconclusive
COc1ccc(-c2nc(C#N)c(N3CCc4ccccc4C3)o2)cc1OC	IL1B secr inh -52, DT40 TDP1 CPT 29µM, TDP1 cell noCPT 13µM, HT1080NT lethal inconclusive
